Assay [1] can be described thus: qHTS assay to test for compound auto fluorescence at 535 nm (green) in HEK293 cells (AID 720680). In general terms: In qHTS, concentration-response curves come from the screen itself.
A short description of assay [2]: qHTS assay to test for compound auto fluorescence at 460 nm (blue) in HEK293 cell free culture (AID 720681). A digest of the protocol: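 Test compounds were pinned into cell-free culture medium (DMEM with 10% FBS) and fluorescence was read directly at Ex/Em 405/460 nm. Signals were expressed as fluorescence equivalents of triamterene, with DMSO vehicle as control.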

Assay [3] in a line: qHTS assay to test for compound auto fluorescence at 535 nm (green) in HEK293 cell free culture (AID 720682). A digest of the protocol: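 DMEM + 10% FBS, cell-free; cpd or DMSO pinned in; Ex485/Em535 read; output as fluorescein-equivalent signal.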
Assay [4] is described as follows: qHTS assay to test for compound auto fluorescence at 590 nm (red) in HEK293 cell free culture (AID 720683). An outline of the steps:
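Tox21 10K library compounds were pinned into cell-free DMEM with 10% FBS and fluorescence was read at excitation 540 nm. Activity is expressed as Rose Bengal sodium equivalency.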

Assay [5] can be described thus: qHTS assay to test for compound auto fluorescence at 590 nm (red) in HepG2 cell free culture (AID 720684). An outline of the steps:
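Red fluorescence (540 nm excitation, 590 nm emission) was measured after compound transfer into cell-free MEM supplemented with 10% FBS. Values are equivalencies against Rose Bengal sodium.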

The nature of assay [6]: qHTS assay to test for compound auto fluorescence at 460 nm (blue) in HepG2 cell free culture (AID 720685). An outline of the steps: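 Compound (23 nL) or DMSO pinned into cell-free MEM with 10% FBS; blue fluorescence read at 405/460 nm excitation/emission, expressed as auto-fluorescence equivalency to triamterene.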
A short description of assay [7]: qHTS assay to test for compound auto fluorescence at 535 nm (green) in HepG2 cell free culture (AID 720686).
Assay [8] addresses Glucocorticoid receptor (Homo sapiens) (UniProt P04150). As to the kind of experiment: qHTS assay to identify small molecule agonists of the glucocorticoid receptor (GR) signaling pathway (AID 720691; active = well fitted activation curve with a large enough effect in the signal ratio in the repeat runs, not every such curve was filed as active; the % refers to the signal ratio). As to conditions: GR-bla HeLa, beta-lactamase reporter ratio, 18 h; activation: at 62.4 µM (top of the series). An outline of the steps: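 Fluorescence intensity from LiveBLAzer B/G FRET substrate (2 h, room temperature) reports beta-lactamase expression driven by the glucocorticoid response element in GR-bla HeLa cells after 18 h compound exposure at 37 C.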

The target is the same in assay [9]. Nature of the assay: qHTS assay to identify small molecule antagonists of the glucocorticoid receptor (GR) signaling pathway (AID 720692; active = well fitted inhibition curve with a large enough effect in the signal ratio in the repeat runs, not every such curve was filed as active; the % refers to the signal ratio; note: potency is the fitted concentration of half-maximal effect). A digest of the protocol: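 HeLa GR-bla cells; cmpd + dex 5 nM final, 18 h 37 C; LiveBLAzer B/G FRET substrate 2 h RT; fluorescence intensity read. Antagonist mode, qHTS.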
Assay [10] is described as follows: qHTS assay to test for compound auto fluorescence at 460 nm (blue) in HepG2 cells (AID 720687). An outline of the steps: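 Cells (2,000/well in MEM with 10% FBS) attached overnight at 37 C, then were exposed to compound or DMSO for 1 hr at 37 C, 5% CO2. Fluorescence read at Ex/Em 405/460 nm, expressed as triamterene-equivalent signal.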

Results filed as inconclusive are left out. Activity calls are given as the source filed them. Unless noted, calls come from the whole dose curve; as a rule, active = well fitted curve in the direction sought with a large enough effect in the repeat runs; inconclusive = weak or mixed curves; inactive = flat fitted curve, though single readings scatter.

Chain of Glucocorticoid receptor (Homo sapiens) (P04150 whole entry, looked up): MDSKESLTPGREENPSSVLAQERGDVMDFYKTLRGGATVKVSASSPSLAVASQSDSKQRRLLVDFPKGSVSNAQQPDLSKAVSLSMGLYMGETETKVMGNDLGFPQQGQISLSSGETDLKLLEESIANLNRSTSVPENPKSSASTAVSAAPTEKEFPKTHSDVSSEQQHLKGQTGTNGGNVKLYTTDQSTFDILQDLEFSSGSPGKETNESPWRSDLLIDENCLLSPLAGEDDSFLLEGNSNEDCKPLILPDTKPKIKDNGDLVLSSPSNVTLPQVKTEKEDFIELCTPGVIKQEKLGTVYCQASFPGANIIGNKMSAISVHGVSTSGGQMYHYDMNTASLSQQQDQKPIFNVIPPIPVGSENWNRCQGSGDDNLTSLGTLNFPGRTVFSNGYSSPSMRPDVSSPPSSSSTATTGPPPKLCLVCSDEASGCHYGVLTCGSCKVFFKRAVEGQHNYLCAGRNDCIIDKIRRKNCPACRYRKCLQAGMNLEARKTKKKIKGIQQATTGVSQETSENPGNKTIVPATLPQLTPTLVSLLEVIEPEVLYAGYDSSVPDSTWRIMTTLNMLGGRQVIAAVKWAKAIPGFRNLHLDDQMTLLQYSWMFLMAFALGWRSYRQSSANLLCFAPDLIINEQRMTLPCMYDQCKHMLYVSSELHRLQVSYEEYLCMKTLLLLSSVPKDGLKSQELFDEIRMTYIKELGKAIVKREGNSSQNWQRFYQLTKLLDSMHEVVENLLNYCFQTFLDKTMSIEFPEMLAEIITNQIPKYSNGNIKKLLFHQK

As to `Oc1cc(O)cc(O)c1`, the Potency entry in assay [1], in assay [2], in assay [3], in assay [4], in [5] and in assay [7] was “inactive” each time. Besides, the Potency result in [8] was “inactive”. In assay [6], the compound was called inactive.

For `COc1ccc2cc([C@H](C)CO)ccc2c1`, the Potency result in assay [1], in assay [2], in assay [3], in assay [4], in assay [5] and in [7] was “inactive” in each case. The Potency result in assay [8] and in assay [9] was “inactive” in each case. Moreover, the compound was called inactive in assay [6].

Consider `C#C[C@]1(O)CC[C@H]2[C@@H]3CCC4=C(CCC(=O)C4)[C@H]3CC[C@@]21C`, for which the Potency entry in [1], in [2], in [3], in assay [4], in assay [5] and in assay [7] was “inactive” in each case. The Potency result in [8] is “inactive”. In assay [6], the compound was classed as inactive.

In the case of `O=S(=O)(O)CCCS(=O)(=O)O`, the Potency result in [1], in [2], in assay [3], in assay [4] and in assay [5] was “inactive” in each case. Moreover, the compound was called inactive in assay [6] and in [10].

As to `O=P(O)(O)C(Sc1ccc(Cl)cc1)P(=O)(O)O`, the Potency entry in [1], in assay [2], in assay [3], in assay [4], in assay [5] and in assay [7] was “inactive” each time. For the same compound, the Potency entry in assay [8] and in assay [9] was “inactive” in each case. For the same compound, the call in assay [6] was inactive.

With `CC#CCC(C)[C@H](O)/C=C/[C@@H]1[C@H]2C/C(=C/CCCC(=O)O)C[C@H]2C[C@H]1O` (some centres undefined), the Potency result in assay [1], in assay [2], in assay [3], in [4], in assay [5] and in assay [7] was “inactive” in each case. Further, the Potency result in assay [8] and in [9] was “inactive” in each case. In addition, in assay [6], the outcome was inactive.

In the case of `O=P(O)(O)C(O)(Cc1cnc2ccccn12)P(=O)(O)O`, the Potency result in [1], in assay [2], in assay [3], in assay [4], in assay [5] and in [7] was “inactive” in each case. The Potency result in assay [8] and in [9] was “inactive” each time. Besides, the compound was classed as inactive in assay [6].

With `CCCCCCC(=O)O[C@H]1CC[C@H]2[C@@H]3CCc4cc(O)ccc4[C@H]3CC[C@]12C`, the Potency entry in assay [1], in [2], in assay [3], in assay [4], in assay [5] and in assay [7] was “inactive” throughout. Also, the outcome in assay [6] and in assay [10] was inactive. Moreover, the Potency in assay [9] was 7.56 µM (active).

As to `CCNC(=O)[C@@H]1CCCN1C(=O)[C@H](CCCN=C(N)N)NC(=O)[C@H](CC(C)C)NC(=O)[C@@H](Cc1c[nH]c2ccccc12)NC(=O)[C@H](Cc1ccc(O)cc1)NC(=O)[C@H](CO)NC(=O)[C@H](Cc1c[nH]c2ccccc12)NC(=O)[C@H](Cc1cnc[nH]1)NC(=O)[C@@H]1CCC(=O)N1`, the Potency entry in [1], in [2], in assay [3], in assay [4] and in [5] was “inactive” in each case. Further, the result in assay [6] and in assay [10] was inactive.

With `Nc1nc(=O)n([C@@H]2CS[C@H](CO)O2)cc1F`, the Potency entry in assay [1], in assay [2], in [3], in assay [4], in assay [5] and in assay [7] was “inactive” throughout. The Potency result in [8] was “inactive”. Moreover, the result in assay [6] was inactive.

With `O=C(O)CC/C=C\CC[C@@H]1[C@@H](N2CCCCC2)[C@@H](O)C[C@@H]1OCc1ccc(-c2ccccc2)cc1`, the Potency result in assay [1], in assay [2], in assay [3], in [4], in [5] and in [7] was “inactive” in each case. Also, the Potency result in [8] and in [9] was “inactive” throughout. In assay [6], the call was inactive.

Consider `CCN(CC)CCOc1ccc2nc(N(C)C)sc2c1`, for which the Potency result in [1], in assay [2], in assay [3], in assay [4] and in assay [5] was “inactive” each time. The compound was called inactive in [6] and in assay [10].

On to `NC(=O)c1ccc[n+]([C@@H]2O[C@H](COP(=O)([O-])OP(=O)(O)OC[C@H]3O[C@@H](n4cnc5c(N)ncnc54)[C@H](O)[C@@H]3O)[C@@H](O)[C@H]2O)c1`, for which the Potency result in assay [1], in assay [2], in [3], in [4] and in assay [5] was “inactive” each time. In addition, the result in assay [6] and in assay [10] was inactive.

`O=C(NNCS(=O)(=O)O)c1ccncc1`: the Potency result in assay [1], in assay [2], in assay [3], in [4], in assay [5] and in [7] was “inactive” each time. The Potency result in assay [8] is “inactive”. Also, the result in assay [6] was inactive.

On to `CC(C)(C)c1ccc(CN2CCN(C(c3ccccc3)c3ccc(Cl)cc3)CC2)cc1` (centres undefined), for which the Potency result in [1], in assay [2], in [3], in assay [4], in assay [5] and in assay [8] was “inactive” in each case. Moreover, the compound was called inactive in assay [6] and in assay [10].

As for `O=[N+]([O-])c1c(Cl)cccc1-c1c[nH]cc1Cl`, the Potency entry in [1], in [2], in assay [3], in [4], in assay [5] and in assay [8] was “inactive” throughout. The result in assay [6] and in assay [10] was inactive. Moreover, in [9], the Potency was 21.3 µM (active).

With `CC(C)c1nc(N(C)S(C)(=O)=O)nc(-c2ccc(F)cc2)c1/C=C/C(O)CC(O)CC(=O)O` (centres undefined), the Potency entry in assay [1], in assay [2], in assay [3], in assay [4], in assay [5] and in assay [8] was “inactive” in each case. The Potency entry in [9] is “inactive”. Besides, the result in [6] and in assay [10] was inactive.

With `CC1(S(=O)(=O)O)CC(=O)c2ccccc2C1=O` (centres undefined), the Potency entry in [2], in [3], in assay [4], in assay [5] and in assay [7] was “inactive” each time. Also, the outcome in assay [6] and in assay [10] was inactive.

`COc1ccc(C[C@H](C)NC[C@@H](O)c2ccc(O)c(NC=O)c2)cc1`: the Potency entry in [1], in assay [2], in assay [3], in assay [4], in assay [5] and in assay [8] was “inactive” throughout. Further, the call in assay [6] and in assay [10] was inactive.

As for `CCc1ccc2c(c1)N(CC(C)CN(C)C)c1ccccc1S2` (centres undefined), the Potency result in assay [1], in [2], in [3], in assay [4], in assay [5] and in assay [8] was “inactive” each time. For the same compound, the compound was called inactive in assay [6] and in [10].

Consider `CCN(CC)CCOC(=O)c1cccnc1`, for which the Potency result in assay [1], in [2], in assay [3], in [4], in [5] and in assay [8] was “inactive” in each case. In addition, the compound was classed as inactive in assay [6] and in assay [10].

In the case of `CC(C(=O)O)c1ccc(N2Cc3ccccc3C2=O)cc1` (centres undefined), the Potency entry in assay [1], in assay [2], in assay [3], in assay [4], in assay [5] and in assay [8] was “inactive” in each case. In addition, the call in assay [6] and in assay [10] was inactive.

The record behind these values is PubChem BioAssay (Tox21).
